This note sets out measurements from PMC7862700, “An all-to-all approach to the identification of sequence-specific readers for epigenetic DNA modifications on cytosine”.

Common to all, as to assay: DAPPL (digital affinity profiling via proximity ligation, sequencing); 10 mM Tris-HCl pH 7.5, 50 mM NaCl, 1 mM DTT, 4% glycerol, room temperature, 30 min; GST-TFs on glutathione beads, 16-mer random dsDNA library, 0.1% formaldehyde crosslink after washing; high values mean tight binding
The target in one assay is T1, FEV (Homo sapiens, UniProt Q99581 1-238).
T1 sequence: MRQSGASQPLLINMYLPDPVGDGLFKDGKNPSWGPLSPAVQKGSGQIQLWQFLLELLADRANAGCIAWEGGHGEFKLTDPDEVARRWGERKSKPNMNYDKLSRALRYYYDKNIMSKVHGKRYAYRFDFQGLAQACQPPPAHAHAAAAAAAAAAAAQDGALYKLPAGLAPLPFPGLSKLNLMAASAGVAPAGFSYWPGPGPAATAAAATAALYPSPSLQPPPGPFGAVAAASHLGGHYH
The conditions noted are these: protein: recombinant; tags: N-terminal GST; dsDNA, one strand shown. The gist of the method:
(§1)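 Binding signal is given per hexamer as its read frequency for a factor divided by its frequency in the tag-only sample. GST-fused human transcription factors were expressed in yeast, captured on glutathione beads, barcoded with DNA and pooled with that sample, then incubated with 200 nmole of a 16-mer random double-stranded DNA library in Tris/NaCl/DTT/glycerol buffer for 30 min at room temperature. The pools were then washed, crosslinked, proximity-ligated, amplified by PCR and sequenced on an Illumina NextSeq500.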

In another assay the target is ETV5 (Homo sapiens, UniProt P41161 1-510). The conditions noted are these: protein: recombinant; tags: N-terminal GST; dsDNA, one strand shown. The method, boiled down: as §1
In the next assay the target is HSF1 (Homo sapiens, UniProt Q00613 1-529). The conditions noted are these: protein: recombinant; tags: N-terminal GST; chain copies: 3; dsDNA, one strand shown. The method, boiled down: as §1
Another assay has as its target T2, SPIC (Homo sapiens, UniProt Q8N5J4 1-248).
T2 sequence: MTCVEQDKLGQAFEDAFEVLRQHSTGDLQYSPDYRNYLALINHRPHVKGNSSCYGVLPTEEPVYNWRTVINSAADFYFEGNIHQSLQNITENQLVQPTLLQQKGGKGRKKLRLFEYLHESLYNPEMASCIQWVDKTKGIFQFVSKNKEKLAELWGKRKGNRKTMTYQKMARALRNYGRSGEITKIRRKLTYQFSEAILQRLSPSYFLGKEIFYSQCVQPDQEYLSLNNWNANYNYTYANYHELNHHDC
Conditions: protein: recombinant; tags: N-terminal GST; dsDNA, one strand shown. The gist of the method:
as §1

Another assay deals with ELF4 (Homo sapiens, UniProt Q99607 1-663). The conditions noted are these: protein: recombinant; tags: N-terminal GST; dsDNA, one strand shown. The method, boiled down:
as §1

The next assay addresses T3, ELK4 (Homo sapiens, UniProt P28324-2 1-405).
T3 sequence: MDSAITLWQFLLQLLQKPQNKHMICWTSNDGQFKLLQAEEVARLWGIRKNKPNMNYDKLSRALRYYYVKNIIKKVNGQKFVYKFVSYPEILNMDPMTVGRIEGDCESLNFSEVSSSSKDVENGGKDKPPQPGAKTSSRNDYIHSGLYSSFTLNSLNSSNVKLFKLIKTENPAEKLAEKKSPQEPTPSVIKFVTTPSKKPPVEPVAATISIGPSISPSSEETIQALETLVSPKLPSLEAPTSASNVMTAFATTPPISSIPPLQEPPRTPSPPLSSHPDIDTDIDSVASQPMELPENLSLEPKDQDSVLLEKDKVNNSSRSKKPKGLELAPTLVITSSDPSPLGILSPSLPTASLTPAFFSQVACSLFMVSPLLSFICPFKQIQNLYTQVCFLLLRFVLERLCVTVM
The conditions noted are these: protein: recombinant; tags: N-terminal GST; dsDNA, one strand shown. The gist of the method: as §1

The next assay concerns the target T4, ETV2 (Homo sapiens, UniProt O00321 1-342).
T4 sequence: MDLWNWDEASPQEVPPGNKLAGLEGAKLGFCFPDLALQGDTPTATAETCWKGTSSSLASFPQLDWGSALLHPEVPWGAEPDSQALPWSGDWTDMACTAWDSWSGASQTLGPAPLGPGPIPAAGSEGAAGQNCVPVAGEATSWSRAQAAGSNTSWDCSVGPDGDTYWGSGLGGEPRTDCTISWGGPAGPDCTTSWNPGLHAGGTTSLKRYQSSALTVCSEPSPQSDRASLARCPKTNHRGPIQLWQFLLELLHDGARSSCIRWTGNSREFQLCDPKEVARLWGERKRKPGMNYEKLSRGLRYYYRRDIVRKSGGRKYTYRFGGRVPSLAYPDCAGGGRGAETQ
The conditions noted are these: protein: recombinant; tags: N-terminal GST; dsDNA, one strand shown. The method, boiled down:
as §1

The target of a further assay is T5, ELF3 (Homo sapiens, UniProt P78545 1-371).
T5 sequence: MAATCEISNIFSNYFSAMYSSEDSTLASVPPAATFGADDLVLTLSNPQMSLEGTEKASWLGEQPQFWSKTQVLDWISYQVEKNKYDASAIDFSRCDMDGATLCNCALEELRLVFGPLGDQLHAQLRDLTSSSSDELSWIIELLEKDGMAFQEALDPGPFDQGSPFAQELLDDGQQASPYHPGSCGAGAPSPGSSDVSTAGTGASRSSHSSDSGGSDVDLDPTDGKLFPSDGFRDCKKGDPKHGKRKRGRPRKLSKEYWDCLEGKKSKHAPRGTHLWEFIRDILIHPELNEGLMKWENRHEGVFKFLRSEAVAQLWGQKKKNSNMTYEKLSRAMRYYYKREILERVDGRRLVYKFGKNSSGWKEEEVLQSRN
Conditions: protein: recombinant; tags: N-terminal GST; dsDNA, one strand shown. The method, boiled down:
as §1

The target in a further assay is CRX (Homo sapiens, UniProt O43186 1-299). Conditions: protein: recombinant; tags: N-terminal GST; dsDNA, one strand shown. The gist of the method: as §1
The target in another assay is ETV1 (Homo sapiens, UniProt P50549 1-477). The conditions noted are these: protein: recombinant; tags: N-terminal GST; dsDNA, one strand shown. The gist of the method: as §1
In another assay the target is T6, ERF (Homo sapiens, UniProt P50548 1-548).
T6 sequence: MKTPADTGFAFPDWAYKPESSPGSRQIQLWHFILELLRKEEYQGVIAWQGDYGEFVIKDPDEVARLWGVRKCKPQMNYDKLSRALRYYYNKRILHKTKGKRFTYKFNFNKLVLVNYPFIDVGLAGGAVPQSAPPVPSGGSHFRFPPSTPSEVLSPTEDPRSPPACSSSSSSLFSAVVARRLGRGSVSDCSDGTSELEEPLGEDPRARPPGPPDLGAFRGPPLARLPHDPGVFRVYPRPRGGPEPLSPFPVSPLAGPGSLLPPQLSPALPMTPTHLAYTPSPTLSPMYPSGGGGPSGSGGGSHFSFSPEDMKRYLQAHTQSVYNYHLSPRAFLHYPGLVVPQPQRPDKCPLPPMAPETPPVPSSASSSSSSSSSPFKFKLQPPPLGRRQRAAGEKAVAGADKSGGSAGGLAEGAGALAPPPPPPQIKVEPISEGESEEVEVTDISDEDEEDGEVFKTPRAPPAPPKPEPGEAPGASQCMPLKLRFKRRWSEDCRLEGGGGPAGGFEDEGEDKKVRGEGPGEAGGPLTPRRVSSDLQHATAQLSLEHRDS
Conditions: protein: recombinant; tags: N-terminal GST; dsDNA, one strand shown. The method, boiled down: as §1

The target of the next assay is T7, ETV3L (Homo sapiens, UniProt Q6ZN32 1-361).
T7 sequence: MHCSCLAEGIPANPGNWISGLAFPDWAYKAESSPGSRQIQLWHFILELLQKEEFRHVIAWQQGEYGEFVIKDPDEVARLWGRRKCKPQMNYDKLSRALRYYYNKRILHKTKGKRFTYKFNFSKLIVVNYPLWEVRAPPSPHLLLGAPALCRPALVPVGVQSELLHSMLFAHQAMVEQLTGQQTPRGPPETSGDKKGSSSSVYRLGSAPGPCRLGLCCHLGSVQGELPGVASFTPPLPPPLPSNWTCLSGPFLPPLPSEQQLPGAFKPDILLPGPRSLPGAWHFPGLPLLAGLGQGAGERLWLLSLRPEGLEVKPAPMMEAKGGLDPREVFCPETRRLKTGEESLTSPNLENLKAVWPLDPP
Conditions: protein: recombinant; tags: N-terminal GST; dsDNA, one strand shown. The gist of the method: as §1

A further assay has as its target T8, ETS2 (Homo sapiens, UniProt P15036 1-469).
T8 sequence: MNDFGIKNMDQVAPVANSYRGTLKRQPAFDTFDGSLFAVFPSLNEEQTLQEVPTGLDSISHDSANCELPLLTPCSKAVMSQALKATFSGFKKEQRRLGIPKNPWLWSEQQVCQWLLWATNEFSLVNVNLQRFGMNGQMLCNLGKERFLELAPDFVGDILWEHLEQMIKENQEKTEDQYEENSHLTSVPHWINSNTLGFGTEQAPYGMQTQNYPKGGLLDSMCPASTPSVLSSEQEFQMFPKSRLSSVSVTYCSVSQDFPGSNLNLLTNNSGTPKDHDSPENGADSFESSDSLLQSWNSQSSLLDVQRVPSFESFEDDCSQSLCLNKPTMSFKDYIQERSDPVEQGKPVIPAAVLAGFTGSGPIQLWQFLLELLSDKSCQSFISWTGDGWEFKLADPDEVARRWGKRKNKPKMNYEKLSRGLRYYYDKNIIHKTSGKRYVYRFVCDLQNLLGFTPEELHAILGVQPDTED
Conditions: protein: recombinant; tags: N-terminal GST; dsDNA, one strand shown. The method, boiled down:
as §1

For another assay, the target named is T9, SPDEF (Homo sapiens, UniProt O95238 1-335).
T9 sequence: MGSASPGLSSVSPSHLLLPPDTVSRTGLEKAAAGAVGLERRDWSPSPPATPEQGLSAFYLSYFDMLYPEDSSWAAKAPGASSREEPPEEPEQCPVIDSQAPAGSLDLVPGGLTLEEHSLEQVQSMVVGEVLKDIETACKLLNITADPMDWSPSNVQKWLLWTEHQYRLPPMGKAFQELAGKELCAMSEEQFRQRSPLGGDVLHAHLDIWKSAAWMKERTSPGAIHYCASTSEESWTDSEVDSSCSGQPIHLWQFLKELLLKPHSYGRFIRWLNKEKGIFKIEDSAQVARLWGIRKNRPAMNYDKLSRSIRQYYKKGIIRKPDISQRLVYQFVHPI
The conditions noted are these: protein: recombinant; tags: N-terminal GST; dsDNA, one strand shown. The gist of the method:
as §1

Another assay concerns the target T10, ETV7 (Homo sapiens, UniProt Q9Y603 1-341).
T10 sequence: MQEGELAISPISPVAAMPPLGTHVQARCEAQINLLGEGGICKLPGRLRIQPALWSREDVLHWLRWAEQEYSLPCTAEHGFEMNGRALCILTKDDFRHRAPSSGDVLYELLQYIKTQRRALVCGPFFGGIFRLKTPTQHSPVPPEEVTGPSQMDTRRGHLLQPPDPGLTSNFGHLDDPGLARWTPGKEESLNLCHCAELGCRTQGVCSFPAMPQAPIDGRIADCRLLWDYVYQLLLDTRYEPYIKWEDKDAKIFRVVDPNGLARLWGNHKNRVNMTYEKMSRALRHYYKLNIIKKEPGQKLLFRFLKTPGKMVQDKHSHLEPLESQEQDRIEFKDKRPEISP
The conditions noted are these: protein: recombinant; tags: N-terminal GST; dsDNA, one strand shown. The gist of the method:
as §1

A further assay deals with T11, ELF5 (Homo sapiens, UniProt Q9UKW6-2 1-255).
T11 sequence: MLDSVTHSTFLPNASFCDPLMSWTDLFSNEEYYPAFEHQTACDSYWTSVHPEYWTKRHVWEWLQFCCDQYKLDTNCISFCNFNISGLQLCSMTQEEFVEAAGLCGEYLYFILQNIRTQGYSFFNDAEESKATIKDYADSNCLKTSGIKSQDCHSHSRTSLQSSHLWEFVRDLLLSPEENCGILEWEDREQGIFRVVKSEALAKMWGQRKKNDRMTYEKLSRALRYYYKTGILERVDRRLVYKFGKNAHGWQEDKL
Conditions: protein: recombinant; tags: N-terminal GST; dsDNA, one strand shown. The method, boiled down:
as §1

For the next assay, the target named is T12, ETV3 (Homo sapiens, UniProt P41162-2 1-143).
T12 sequence: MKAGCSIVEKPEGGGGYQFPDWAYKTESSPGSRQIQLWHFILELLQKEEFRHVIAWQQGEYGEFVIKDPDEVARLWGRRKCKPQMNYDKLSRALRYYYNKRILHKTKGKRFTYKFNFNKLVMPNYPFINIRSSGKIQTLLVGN
Conditions: protein: recombinant; tags: N-terminal GST; dsDNA, one strand shown. The method, boiled down:
as §1

For the next assay, the target named is ETV6 (Homo sapiens, UniProt P41212 1-452). The conditions noted are these: protein: recombinant; tags: N-terminal GST; dsDNA, one strand shown. The method, boiled down:
as §1

ETV1, sequence (P50549 whole entry): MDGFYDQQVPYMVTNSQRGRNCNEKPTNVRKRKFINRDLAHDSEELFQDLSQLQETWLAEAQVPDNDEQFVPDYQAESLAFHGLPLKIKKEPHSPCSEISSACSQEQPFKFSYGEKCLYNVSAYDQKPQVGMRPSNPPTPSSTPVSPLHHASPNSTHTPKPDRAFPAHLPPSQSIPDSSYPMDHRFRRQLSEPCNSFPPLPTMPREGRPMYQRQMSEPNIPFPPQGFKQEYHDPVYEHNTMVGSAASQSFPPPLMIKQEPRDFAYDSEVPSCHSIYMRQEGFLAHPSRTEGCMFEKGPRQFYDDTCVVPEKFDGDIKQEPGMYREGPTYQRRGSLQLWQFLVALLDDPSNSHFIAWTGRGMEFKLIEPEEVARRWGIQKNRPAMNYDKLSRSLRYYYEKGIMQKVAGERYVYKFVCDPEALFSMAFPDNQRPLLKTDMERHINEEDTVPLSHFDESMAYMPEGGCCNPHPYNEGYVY
HSF1, sequence (Q00613 whole entry): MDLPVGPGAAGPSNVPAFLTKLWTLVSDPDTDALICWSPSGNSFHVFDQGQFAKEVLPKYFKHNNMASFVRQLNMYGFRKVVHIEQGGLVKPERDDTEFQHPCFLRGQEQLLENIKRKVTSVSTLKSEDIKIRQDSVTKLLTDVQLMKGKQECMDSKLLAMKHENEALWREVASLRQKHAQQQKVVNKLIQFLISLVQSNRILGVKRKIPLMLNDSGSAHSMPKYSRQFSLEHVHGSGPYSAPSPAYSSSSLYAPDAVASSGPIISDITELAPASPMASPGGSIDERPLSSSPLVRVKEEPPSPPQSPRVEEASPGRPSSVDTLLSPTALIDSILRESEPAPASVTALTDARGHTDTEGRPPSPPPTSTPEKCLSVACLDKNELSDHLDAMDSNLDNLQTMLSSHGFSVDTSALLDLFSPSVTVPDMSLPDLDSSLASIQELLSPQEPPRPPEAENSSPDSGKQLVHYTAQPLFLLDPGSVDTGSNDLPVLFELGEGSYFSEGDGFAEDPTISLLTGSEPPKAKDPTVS
CRX, sequence (O43186 whole entry): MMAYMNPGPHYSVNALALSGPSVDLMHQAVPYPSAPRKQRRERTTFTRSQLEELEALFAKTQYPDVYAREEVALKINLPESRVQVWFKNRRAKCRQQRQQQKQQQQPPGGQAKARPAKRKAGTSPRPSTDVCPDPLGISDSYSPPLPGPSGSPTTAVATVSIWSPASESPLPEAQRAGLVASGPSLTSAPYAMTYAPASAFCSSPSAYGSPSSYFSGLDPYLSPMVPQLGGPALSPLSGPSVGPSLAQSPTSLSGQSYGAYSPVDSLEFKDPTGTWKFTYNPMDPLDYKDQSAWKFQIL
ETV5, sequence (P41161 whole entry): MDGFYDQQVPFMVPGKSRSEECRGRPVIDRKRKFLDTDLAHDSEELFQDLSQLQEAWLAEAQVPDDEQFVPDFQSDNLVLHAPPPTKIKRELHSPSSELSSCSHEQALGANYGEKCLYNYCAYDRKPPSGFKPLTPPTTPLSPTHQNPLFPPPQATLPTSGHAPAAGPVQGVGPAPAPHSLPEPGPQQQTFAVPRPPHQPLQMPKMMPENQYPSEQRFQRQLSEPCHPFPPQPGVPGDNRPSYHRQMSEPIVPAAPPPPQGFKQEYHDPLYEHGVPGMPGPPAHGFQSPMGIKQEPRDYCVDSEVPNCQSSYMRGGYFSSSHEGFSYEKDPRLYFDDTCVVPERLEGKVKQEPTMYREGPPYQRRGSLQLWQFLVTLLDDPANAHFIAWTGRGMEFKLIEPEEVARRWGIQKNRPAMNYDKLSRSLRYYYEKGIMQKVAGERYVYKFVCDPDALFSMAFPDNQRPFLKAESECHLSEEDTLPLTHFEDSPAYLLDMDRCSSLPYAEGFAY
ELF4, sequence (Q99607 whole entry): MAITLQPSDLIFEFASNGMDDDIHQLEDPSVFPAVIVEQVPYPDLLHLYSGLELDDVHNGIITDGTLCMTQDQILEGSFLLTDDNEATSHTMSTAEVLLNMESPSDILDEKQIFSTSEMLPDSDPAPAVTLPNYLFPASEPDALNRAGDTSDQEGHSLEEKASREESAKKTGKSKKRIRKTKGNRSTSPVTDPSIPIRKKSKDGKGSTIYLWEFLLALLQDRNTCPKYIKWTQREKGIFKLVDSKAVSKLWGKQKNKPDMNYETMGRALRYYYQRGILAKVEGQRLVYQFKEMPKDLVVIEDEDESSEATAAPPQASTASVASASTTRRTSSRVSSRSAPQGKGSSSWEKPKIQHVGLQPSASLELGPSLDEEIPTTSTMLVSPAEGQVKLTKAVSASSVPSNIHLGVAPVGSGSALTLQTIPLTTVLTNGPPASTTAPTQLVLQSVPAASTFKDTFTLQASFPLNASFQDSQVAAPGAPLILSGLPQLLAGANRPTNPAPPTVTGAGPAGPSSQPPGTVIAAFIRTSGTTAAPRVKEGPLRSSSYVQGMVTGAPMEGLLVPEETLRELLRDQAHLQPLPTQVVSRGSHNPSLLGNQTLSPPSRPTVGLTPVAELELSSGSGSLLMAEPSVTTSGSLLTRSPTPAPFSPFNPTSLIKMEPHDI
ETV6, sequence (P41212 whole entry): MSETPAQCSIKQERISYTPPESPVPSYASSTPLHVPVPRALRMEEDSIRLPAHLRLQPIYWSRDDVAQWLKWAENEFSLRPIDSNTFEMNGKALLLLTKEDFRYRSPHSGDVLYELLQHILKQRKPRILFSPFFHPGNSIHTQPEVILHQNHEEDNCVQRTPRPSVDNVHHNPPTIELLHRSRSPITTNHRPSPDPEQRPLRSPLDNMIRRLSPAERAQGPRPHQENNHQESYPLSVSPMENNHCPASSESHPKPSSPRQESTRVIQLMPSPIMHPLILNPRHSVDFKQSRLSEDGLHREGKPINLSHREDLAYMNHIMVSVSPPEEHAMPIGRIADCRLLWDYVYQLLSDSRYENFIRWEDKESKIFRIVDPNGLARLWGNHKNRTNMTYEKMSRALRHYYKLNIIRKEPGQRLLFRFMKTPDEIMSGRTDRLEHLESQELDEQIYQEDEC

As to ATATCC, the binding signal is 5.87 fold enrichment (6-mer frequency, TF over GST control) with FEV; 2.97 fold enrichment (6-mer frequency, TF over GST control) in the assay with ETV5; 1.31 fold enrichment (6-mer frequency, TF over GST control) in the assay with HSF1; 2.59 fold enrichment (6-mer frequency, TF over GST control) in the assay with SPIC; 2.27 fold enrichment (6-mer frequency, TF over GST control) with ELF4; 2.39 fold enrichment (6-mer frequency, TF over GST control) with ELK4. Also, the binding signal in the assay with ETV2 is 2.7 fold enrichment (6-mer frequency, TF over GST control); with ELF3, 2.77 fold enrichment (6-mer frequency, TF over GST control); with CRX, 1.58 fold enrichment (6-mer frequency, TF over GST control); with ETV1 it was 2.72 fold enrichment (6-mer frequency, TF over GST control); in the assay with ERF, 2.67 fold enrichment (6-mer frequency, TF over GST control); with ETV3L, 2.57 fold enrichment (6-mer frequency, TF over GST control). Further, the binding signal in the assay with ETS2 is 2.76 fold enrichment (6-mer frequency, TF over GST control); in the assay with SPDEF it was 4.48 fold enrichment (6-mer frequency, TF over GST control); in the assay with ETV7, 2.25 fold enrichment (6-mer frequency, TF over GST control); with ELF5, 3.58 fold enrichment (6-mer frequency, TF over GST control); with ETV3 it was 2.89 fold enrichment (6-mer frequency, TF over GST control); in the assay with ETV6, 2.64 fold enrichment (6-mer frequency, TF over GST control).
